SARS PLP yeast – qHTS of Yeast-based Assay for SARS-CoV PLP. AID 485353, 2010. Potency, µM (titrated, usually from 32.9 µM), inactives show at the highest dose activity, positive = growth rescue, hits mostly activators. 330,000 compounds, 0.19% hits. S. cerevisiae expressing SARS-CoV PLpro, growth rescue; calls by dose curve; note: potency is the fitted concentration of half-maximal effect; 0% is about no effect; nearly all actives have a fitted effect of over 55% in size
Shiga inhibitor – A qHTS for Small Molecule Inhibitors of Shiga Toxin. Vero cells, Shiga toxin protein synthesis inhibition reporter. AID 2315, 2010. inhibition, % at 38.7 µM. 290,000 compounds, 9.2% hits; in the data active = inhibition mostly above about 28%, no sharp cut-off; inactive = mostly below about 43%; note: 0% is about no effect
Pf growth 48h – Primary qHTS for delayed death inhibitors of the malarial parasite plastid, 48 hour incubation; P. falciparum luciferase growth in erythrocytes, 48 h; Potency, µM (series often up to 28.7 µM), for the others: top-dose activity change, negative = inhibition, most hits filed as inhibitors; 310,000 compounds, 5.9% hits; AID 504832, 2011; note: potency is the fitted concentration of half-maximal effect; % is set by controls: 0 for no effect and ±100 for the full control effect
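Compounds are pin-transferred into medium, infected erythrocytes (2% hematocrit, 0.1% parasitemia final) are added, and plates sit one parasite generation at 37 C in 5% CO2. Detection reagent is then added and luminescence measured.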
Pf growth 96h – Primary qHTS for delayed death inhibitors of the malarial parasite plastid, 96 hour incubation; P. falciparum luciferase reporter growth, 96 h; Potency, µM (highest dose often 28.7 µM), for inactives: at the highest dose activity change, negative = inhibition, actives largely listed as inhibitors; AID 504834, 2011; 320,000 compounds, 6.9% hits; note: potency is the fitted concentration of half-maximal effect; % is set by controls: 0 for no effect and ±100 for the full control effect
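Two parasite generations (96 h, 37 C, 5% CO2) of compound exposure in infected erythrocytes (0.05% parasitemia, 2% hematocrit). Luciferase-reporter P. falciparum; decreased luminescence indicates inhibited growth, aimed at apicoplast-acting delayed death.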
Cycloheximide cs – Cycloheximide Counterscreen for Small Molecule Inhibitors of Shiga Toxin | cell reporter, cycloheximide protein synthesis inhibition counterscreen | max response, % | 300,000 compounds, 12% hits | AID 2314, 2010; in the data active = max response mostly above about 13%, no sharp cut-off; inactive = mostly below about 14%; note: read at 38.3 µM for the half of the compounds with a filed dose; 0% is about no effect
AMA1-RON2 inh – qHTS for Inhibitors of AMA1-RON; Towards Development of Antimalarial Drug Lead: Primary Screen. Plasmodium falciparum AMA1 (3D7) - RON2 peptide interaction. AlphaScreen AMA1-biotinylated RON2 peptide binding. Potency, µM (top dose mostly 58.2 µM), inactives show top-dose activity change, negative = inhibition, usual class: inhibitors. 360,000 compounds, 0.2% hits. AID 720542, 2013;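 note: potency is the fitted concentration of half-maximal effect; 0% = vehicle wells and -100% = peptide control; nearly all actives have a fitted effect of over 45% in size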
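AMA1 (3D7) with his tag at 25 nM final met compounds first, then biotinylated RON2 peptide at 25 nM; detection used donor plus acceptor beads, 10 µg/mL apiece, read by AlphaScreen after 30 min at room temperature.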
Active calls of the source: *; i = inactive; u = inconclusive; x = not tested or not shown; + = active, no number; ! = repeats disagree; [ ] = remark or other dose. A selection: hits, their analogues and other compounds. The true share with any hit is near 19%. Unless noted, calls come from the whole dose curve; as a rule, active = well fitted curve in the direction sought with a large enough effect; inconclusive = small, poorly fitted or top-dose-only effect, or another doubt; inactive = no such curve, though single readings can be large; an effect the other way counts as inactive or inconclusive.

SMILES	SARS PLP yeast	Shiga inhibitor	Pf growth 48h	Pf growth 96h	Cycloheximide cs	AMA1-RON2 inh
NC1CCN(c2c(F)cc3c(=O)c(C(=O)O)cn(C4CC4)c3c2Cl)C1 (stereo not drawn)	-1.5%	-18.7	5.86µM*	0.738µM*	-2.3	-0.8%
Cc1cccc(C)c1-n1c(SCC(=O)N2CC(=O)Nc3ccccc32)nc2ccccc2c1=O	2.4%	-4.6	13.1µM*	-101.1%	-5.1	-10.0%
O=c1c2ccccc2nc(-c2ccccc2)n1Cc1ccc(Cl)cc1	-15.3%	42.4	5.4%	x	4.9	-2.2%
CC(=O)C[C@H](c1ccccc1)c1c(O)c2ccccc2oc1=O	x	3.2	x	x	-2.8	x
Clc1ccc(Cn2nnc(-c3ccccc3)n2)cc1	-34.4%	57.4*	16.0%	-25.1%	28.4*	43.6%
CCn1c(COc2ccc(C)cc2)nnc1SCc1nc2ccccc2[nH]1	1.3%	28.4	u	u	0.6	3.2%
CC[C@]12c3[nH]c4ccc(OC)cc4c3CCN1C(=O)C(CC(=O)NC(C)(C)C)C[C@@H]2C(=O)N1CCN(C(=O)c2ccco2)CC1 (stereo partly drawn)	10.3%	x	x	x	x	0.7%
Cc1ccc(NC2CCCN(C(=O)CCc3ccncc3)C2)cc1C (stereo not drawn)	-12.6%	-3.7	-6.6%	-12.5%	0.8	-3.5%
NC(=O)c1ccsc1NC(=O)CS(=O)(=O)c1ccc(F)cc1	0.6%	x	9.2%	41.5%	x	19.5%
Cc1c(F)c(N2CCNC(C)C2)cc2c1c(=O)c(C(=O)O)cn2C1CC1 (stereo not drawn)	x	x	-18.9%	6.75µM*	x	x
CC1CN(c2sc(S(C)(=O)=O)nc2S(=O)(=O)c2ccc(Cl)cc2)CC(C)O1 (stereo not drawn)	3.3%	-5.9	-12.3%	u	-5.7	10.5%
COc1cc(Cn2c(-c3ccc(O)c(OC)c3)nc3ccccc32)ccc1O	2.3%	-1.7	2.94µM*	13.1µM*	-3.9	11.9%
Cc1ccc(NC(=O)Nc2cc(S(C)(=O)=O)ccc2Cl)cc1	0.3%	78.0*	91.3%	150.7%	36.1*	1.9%
CCN(CC(=O)Nc1cc(Cl)cc(Cl)c1)CC(=O)NC1CCS(=O)(=O)C1 (stereo not drawn)	0.1%	x	x	x	x	-5.7%
Cc1nc(NC(=O)c2ccc(Cl)cc2)nc2cc3c(cc12)OCO3	-15.4%	14.2	18.1%	18.8%	-3.9	-0.7%
COc1ccc2nc(C)cc(NCc3cccc(C(F)(F)F)c3)c2c1	-3.0%	-12.2	0.928µM*	u	-4.4	-10.7%
COCCNC(=O)C(=O)NCC(c1ccc2c(c1)OCO2)N1CCN(c2ccc(F)cc2)CC1 (stereo not drawn)	19.6%	-3.1	u	4.6%	-5.3	-14.1%
COc1c(N2CCNC(C)C2)c(F)cc2c(=O)c(C(=O)O)cn(C3CC3)c12 (stereo not drawn)	x	x	u	5.36µM*	x	x
CC(C)C1C(c2ccccc2)NC(c2ccccc2)CC1(O)c1ccc(F)cc1 (stereo not drawn)	-0.3%	9.6	4.15µM*	u	-1.7	-3.2%
Cc1cc(N2CCN(C)CC2)nc2ccc(NC(=S)N3CCC4(CC3)OCCO4)cc12	2.7%	-17.9	4.15µM*	11.7µM*	-8.7	-7.5%
N#C/C(=C1/C(=O)Nc2ccc(Br)cc21)c1ccccn1	-3.8%	-5.3	10.8%	1.8%	-0.8	-4.5%
CCCCCCN1C[C@@H](O)[C@H](n2cc(COC(=O)c3ccccc3)nn2)C[C@@H]1c1ccc(C)cc1	x	x	x	x	x	3.0%
CCOc1cc(CNCC(C)C)cc(Cl)c1OCc1ccccc1	-1.5%	14.6	13.1µM*	5.22µM*	-0.4	23.0%
COc1cc(C2N=C(c3ccccc3)NO2)cc(Br)c1O (stereo not drawn)	-10.5%	19.4	15.3%	33.7%	10.2*	2.9%
NC(=O)CSCc1nc2ccccc2s1	5.1%	41.7	x	-17.2%	84.2*	-6.1%
SMILES	SARS PLP yeast	Shiga inhibitor	Pf growth 48h	Pf growth 96h	Cycloheximide cs	AMA1-RON2 inh
COc1ccc(CCN(C)Cc2ccc(OCc3ccccc3)c(OC)c2)cc1OC	1.5%	-15.1	u	u	-7.4	u
Cc1nn(C)c(C)c1CN(C)C(=O)c1cnn2c1NC(c1ccccc1)CC2C(F)(F)F (stereo not drawn)	-1.1%	-8.0	x	i	-2.3	-9.2%
COC(=O)c1cn(NC(=O)c2cc(OC)c(OC)c(OC)c2)c(=O)c2ccccc12	-1.5%	29.4	3.7%	3.29µM*	-0.9	16.8%
CC(=O)c1ccc(NC(=O)COC(=O)C2C3CC4OC(=O)C2C4C3)cc1 (stereo not drawn)	-0.5%	47.0	-11.2%	6.8%	33.8	-7.9%
CCOc1ccc(C(=O)NCC(=O)OCC(=O)Nc2ccc(C)c(S(=O)(=O)N(C)C)c2)cc1	-1.3%	-5.5	11.1%	4.0%	-1.3	46.1%
CCCCc1cc(=O)oc2c(C)c(OCC(=O)NCC3CCC(C(=O)O)CC3)ccc12 (stereo not drawn)	12.7%	-4.0	40.3%	10.4µM*	0.5	0.0%
COc1cc(OC)cc(C(=O)N[C@H](C(=O)Nc2nc3ccc(S(C)(=O)=O)cc3s2)C(C)C)c1	0.4%	-0.9	4.65µM*	u	11.2	2.7%
CC1(C)CC(=O)C(C=NCC2CCN(C(=O)Nc3ccc(Cl)c(Cl)c3)CC2)=C(O)C1	u	15.3	3.3%	12.8%	-1.8	6.6%
COc1cc(C2C(C#N)=C(N)N(c3cccnc3)C3=C2C(=O)CCC3)ccc1O (stereo not drawn)	-5.9%	-9.1	x	u	-4.4	19.0%
Cc1nc2ccc(NC(=O)[C@@H](NC(=O)c3c(F)cccc3F)C(C)C)cc2s1	5.5%	x	2.08µM*	u	x	-6.3%
CC(C)[C@H](NC(=O)c1c(F)cccc1F)C(=O)Nc1cccc(Br)c1	-0.4%	11.8	-8.8%	-9.9%	-5.9	-12.6%
CC(=O)Nc1ccc(SCCN2CCN(C)CCC2=O)cc1	x	5.9	x	x	8.6	x
Oc1ccc(Br)cc1/C=N/n1cnc2ccccc21	-11.7%	60.2*	3.29µM*	2.33µM*	41.2*	6.8%
COc1ccc(OC)c(C2C(C(=O)c3cccs3)=C(O)C(=O)N2c2cc(C)on2)c1 (stereo not drawn)	0.7%	90.1*	22.6%	6.3%	34.8*	-2.7%
CC(=O)OC1CCC2(C)C3CCC4(C)C(OC(C)=O)CCC4C3C(C)C2(O)C1 (stereo not drawn)	x	x	x	x	x	-9.6%
COc1cc(C(=O)NC(=S)N(CCC#N)Cc2cccnc2)cc(OC)c1OC	-11.9%	x	x	x	x	28.9%
CCS(=O)(=O)c1nc(S(=O)(=O)c2ccc(Cl)cc2)c(NCCCN2CCOCC2)s1	-3.4%	8.4	-17.3%	11.7µM*	-3.0	-5.1%
CCCCCCCOC(=O)C[N+](C)(C)CCOC1CC2CCC1(C)C2(C)C (stereo not drawn)	-63.5%	-0.4	1.85µM*	13.1µM*	-2.4	66.0%
Cc1ccc(Nc2n[nH]c(=S)s2)cc1	x	x	x	x	x	154.8%
O=C(CNC(=O)c1ccccc1F)OCCOc1cccc(Cl)c1	-0.5%	x	u	15.6%	x	5.7%
Cc1[nH]n(-c2ccccc2)c(=O)c1/C=N/Nc1nncc(-c2ccccc2)n1	7.9%	1.7	0.415µM*	0.586µM*	-1.1	-93.1%

Bioassay records from PubChem.
